# Experimental data from PubChem BioAssay (Tox21).
# A number with no mark means an inactive call. Activity calls are given as the source filed them. Calls follow the shape of the dose curve; as a rule, active = well fitted curve in the direction sought with a large enough effect in the repeat runs; inconclusive = weak or mixed curves; inactive = flat fitted curve, though single readings scatter.
# Experiment: qHTS assay to test for compound auto fluorescence at 535 nm (green) in HEK293 cell free culture (AID 720682)
# Settings: cell-free medium, green autofluorescence 485/535 nm, active compounds read high; series mostly up to 91.3 µM; activity change: at the top concentration
# Source text: U.S. Tox21 Program National Center for Advancing Translational Sciences [NCATS] NIH Chemical Genomics Center [NCGC] U.S. Environmental Protection Agency [EPA] National Institutes of Environmental Health Sciences [NIEHS] National Toxicology Program [NTP] U.S. Food and Drug Administration [FDA] Tox21 Assay Overview: Compound auto fluorescence often interferes with screening of the compound library against various biological targets and signaling pathways. Some of these compounds may have fluorophoric properties. Such properties may interfere with the assay outputs resulting in false positives and/or negatives. To decrease such complications and ensure the compound activities are relevant in terms of biological response, the Tox21 10K compound library was screened for auto fluorescence. From the fluorophores used as reporter signals in our screening assays, the auto fluorescence equivalencies of compounds against three fluorophores have been evaluated: Triamterene, Fluorescein and Rose Bengal sodium for blue, green and red fluorescence, respectively. The fluorescence intensities were measured using Excitation/Emission wavelengths at 405/460nm, 485/535nm and 540/590nm for blue, green and red labels, respectively. This assay includes the green fluorescence data.
# Tox21 Assay Protocol Summary: 5 uL of culture medium (DMEM containing 10% FBS) per well was dispensed into black wall/clear bottom 1536-well plates using a Multidrop Combi Dispenser (ThermoFisher Scientific, Waltham, MA). After 23 nL compound or DMSO vehicle was transferred into assay plate by a pintool work station (Kalypsys, San Diego, CA), fluorescence intensities in the assay plates were measured by an Envision (PerkinElmer, Shelton, CT) plate reader using three labels for measuring blue, green and red fluorescence at […] 460, 535 and 590nm respectively.
# % is scaled to controls: 0 for no effect and ±100 for the full control effect.
SMILES,activity change,outcome
CCOP(=S)(OCC)Oc1ncn(-c2ccccc2)n1,-0.0165%,–
CC(C)CP(=S)(S)CC(C)C,-0.0247%,–
CNNC,-0.0409% [at 95.7 µM],–
O=C(CCN1CC1)OCC(CO)(COC(=O)CCN1CC1)COC(=O)CCN1CC1,-0.0433%,–
CCC1(c2ccccc2)C(=O)NC(=O)NC1=O,–,inactive
Cc1ncsc1CCCl,-0.047% [at 46 µM],–
Cc1cc(C)nc(Nc2ccccc2)n1,0.0052%,–
COc1ncc(F)c2nc(S(=O)(=O)Nc3c(F)cccc3F)nn12,-0.0193%,–
Cc1nnc2n1-c1sc(CCC(=O)N3CCOCC3)cc1C(c1ccccc1Cl)=NC2,–,inactive
COCC(=O)N(c1c(C)cccc1C)N1CCOC1=O,0.0233%,–
Nc1ccccc1Cl,0.046%,–
C[C@H]1CCC[C@H](O)CCCCCc2cc(O)cc(O)c2C(=O)O1,–,inactive
CCOP(=S)(OCC)Oc1nc(Cl)n(C(C)C)n1,-0.0011%,–
CC1CN1P(=O)(N1CC1C)N1CC1C (stereo not given),-0.0231%,–
CCCCN(CCCCO)N=O,-0.0096%,–
O=P(O)(Oc1ccccc1)Oc1ccccc1,0.026%,–
CNC(=O)Oc1c(C(C)(C)C)cc(C)cc1C(C)(C)C,-0.0501%,–
COc1ccc(C(=O)N2CCCC2=O)cc1,-0.033% [at 46 µM],–
COc1cc(OC)nc(Sc2cccc(Cl)c2C(=O)O)n1,-0.0008%,–
O=C(Nc1ccccc1)N(Cc1ccc(Cl)cc1)C1CCCC1,-0.0221%,–

SMILES,activity change,outcome
O=NN1CCCCC1,-0.0045%,–
Oc1c(Cl)cccc1Cl,-0.0098%,–
[As]#[In],-0.0794%,–
CC(C)[N+](=O)[O-],0.1%,–
[O]=[Cd],–,inactive
N#CC(Cl)(Cl)Cl,-0.0295%,–
CCC(C)(C)c1cc(-n2nc3ccccc3n2)c(O)c(C(C)(C)CC)c1,-0.0996% [at 95.7 µM],–
O=[N+]([O-])c1ccc(CBr)cc1,-0.0057% [at 95.7 µM],–
N#CCCC#N,-0.0063%,–
CCS(=O)(=O)CCSP(=O)(OC)OC,0.0752%,–
CCOP(=S)(OCC)SCSP(=S)(OCC)OCC,0.0095%,–
N#CCNCC#N,0.104%,–
CCC1(c2ccccc2)C(=O)N=C(O)NC1=O (stereo not given),0.0243%,–
COC(=O)C(C)Oc1ccc(Oc2ccc(Cl)cc2Cl)cc1 (stereo not given),0.0068%,–
O=C1c2ccccc2C(=O)c2ccccc21,-0.008% [at 46 µM],–
CCOC(=O)N(C)C(=O)CSP(=S)(OCC)OCC,0.03%,–
O=C(O)C(Br)CBr (stereo not given),0.007% [at 95.7 µM],–
CC1=C(C(=O)Nc2ccccc2)S(=O)(=O)CCO1,0.0055%,–
CN(C)CCc1ccc(O)cc1,0.0263% [at 46 µM],–
NC(=S)C(N)=S,0.0428%,–
